# Measured values as given in the supplement of paper PMC6555819.
# Test system: RXRa homodimer (NR concentration 180 nM)
# Assay: PBM binding z-score (relative to random genomic background probes); higher = stronger binding; sequences stand for … in GC…GCGATTGACAGCGTAGAATGAAGG
# Outline: (§1)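 Custom Agilent 4×180K protein-binding microarrays carried double-stranded probes, each with a 34-nt variable region. These regions held direct-repeat seeds, single-nucleotide variants, half-site ablations and random human genomic background sequences. Ligand-free nuclear receptor dimers were incubated on the arrays for 1 h, antibodies against each partner (one per run) detected binding, and scanned fluorescence was regression-normalized. Binding z-scores take the random background probes as reference.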
row,Sequence,PBM binding z-score
1,ATCGAAAGGTCGAGGTGAGTAGAGAGAAAGGGAA,4.41
2,AGAGTGAGGTTAAGATCAGGGAAACAGAATACAT,2.52
3,ATCGAAAGGTCGAAGGTGAGTATGCCCACCCGAA,5.13
4,TCTGCTAGGTAAGTTGGTCAGCTAACGAGCTGCC,-0.613
5,CGAATGAGGGCATGAGTTGATAGCAAATGCCGAT,1.03
6,CCTAGCAGGCCAATCTGGGTCACTCTAGGCTTGA,0.361
7,TCTTGTAGATCTAGCAGGTTAAGAAAGCCTGAGT,0.231
8,TCTGATAGGTCAGTTGGTCAGCTAACGAGCTGCC,2.15
9,ACTAGCAGGCCAAGTTTGGGGCACTCAAACAAAG,-0.356
10,TCTATTAGTTGATTAGCGCAACCGAAACAGCGGA,0.499
11,TCATATAGGTAAAAGGTGAAAATCGGTGTGGTAA,3.08
12,CCTTACGGGTCACTGACAGGTTATAGGATTTGGA,5.17
13,TCATATCGGTAAAGGTGAAAGTCGAACGATATGA,1.95
14,CCTAGCAGGCCAGGGTCCCTCAAGCATTTCGCTT,-0.657
15,TCGGCTAGGTCAACGATGGTCAGCTAATCTGCTA,2.56
16,TTACCAACGTGAAAGGTCGTTGATGCACGCCTTG,2.73
17,ACAGAGAGGTGATGAAGGTAACTCAGGCTATCAT,0.587
18,ACTTACGGGTCAACGAGGTTATAGCGCGCGTATA,6.24

# Test system: THRa:RXRa (NR concentration 90 nM, RXRa partner concentration 90 nM)
# Assay: as above
# Outline: as §1
row,Sequence,PBM binding z-score
1,CCGACAGGGGCAAAGGTTACCATACTCAGTACGA,2.17
2,CGTCAAAGTTCAAGATAACGTAACAGAAAGCAGC,1.72
3,CTCGAAAGGTCGGTTGAGGTGAGTGTACGGATAA,5.02
4,GCAGACAGGTGAAACGCAGGTAACGCAGGGTGGC,1.51
5,AGAATGAGGTTACCAAAGATCACGGAAACGCTTG,3.03
6,CGAACTAGGTCCTCCAGGACAGTGAATACATTGA,1.41
7,TCTTGTAGATCAAGCAGCTTAAGAAAGCCTGAGT,-0.48
8,TCTAGCAGGGCAGAGGGTCACTCAAGAGGTACGG,1.6
9,GCTTGTAGATCAAGGTTGAGAAAGACTAAGCTAA,-0.135
10,AGTCAAAGTTCCGGACGAGGTAACGTAAAGCACG,1.62
11,CCTTACGGGTCACTCCAGGGTATAGCATCGGAGT,4.35
12,ACTACTAGTTGAGACGAGGGCAACCGATAGGTTG,2.46
13,GCTGCTAGGTCAGGGTGGTCAGCTAACGGGTACG,2.12
14,GCTGTTAGTTGAAAGGGCAACCGAATGATTCTCG,0.729
15,TGAATGAGGTTAAACATCAGGGAACGTGGCGTCG,2.65
16,TCGAGTAGGTTAGTGGCATTCAGAATGGCGTCGA,-0.441
17,CCAACTGGGGCAAGGTTACCATAACGCACAGCCA,1.4
18,TAGCCTAGGTCATGCGGGCCAGGATAGTGTCGGC,3.06
19,GCTGCTAGGTCTACTGATGGTCAGCTAAAGCTCG,-0.635
20,ACAGACAGGAGAGTGAAGGTAACTCAGCTGGACG,0.195

row,Sequence,PBM binding z-score
1,GATACAGGGTCATGGCCAGAGTACGCGTATTGAT,3.78
2,GCTAGTTGGTCAGCAAAAGGTCACACACCGGTCG,3.41
3,ATCGAAAGGTCGAGGTGAGTAGAGAGAAAGGGAA,2.62
4,AGAGTGAGGTTAAGATCAGGGAAACAGAATACAT,2.6
5,ATCGAAAGGTCGAAGGTGAGTATGCCCACCCGAA,2.04
6,TCTGCTAGGTAAGTTGGTCAGCTAACGAGCTGCC,-0.549
7,CGAATGAGGGCATGAGTTGATAGCAAATGCCGAT,1.83
8,CCTAGCAGGCCAATCTGGGTCACTCTAGGCTTGA,3.2
9,TCTTGTAGATCTAGCAGGTTAAGAAAGCCTGAGT,0.286
10,TCTGATAGGTCAGTTGGTCAGCTAACGAGCTGCC,0.722
11,ACTAGCAGGCCAAGTTTGGGGCACTCAAACAAAG,0.348
12,TCTATTAGTTGATTAGCGCAACCGAAACAGCGGA,0.0464
13,TCATATAGGTAAAAGGTGAAAATCGGTGTGGTAA,1.56
14,CCTTACGGGTCACTGACAGGTTATAGGATTTGGA,2.96
15,TCATATCGGTAAAGGTGAAAGTCGAACGATATGA,1.19
16,CCTAGCAGGCCAGGGTCCCTCAAGCATTTCGCTT,-0.281
17,TCGGCTAGGTCAACGATGGTCAGCTAATCTGCTA,2.96
18,TTACCAACGTGAAAGGTCGTTGATGCACGCCTTG,1.35
19,ACAGAGAGGTGATGAAGGTAACTCAGGCTATCAT,1.33
20,ACTTACGGGTCAACGAGGTTATAGCGCGCGTATA,4.09

# Test system: THRa homodimer (NR concentration 90 nM)
# Assay: as above
# Outline: as §1
row,Sequence,PBM binding z-score
1,CCGACAGGGGCAAAGGTTACCATACTCAGTACGA,-0.142
2,CGTCAAAGTTCAAGATAACGTAACAGAAAGCAGC,-0.18
3,CTCGAAAGGTCGGTTGAGGTGAGTGTACGGATAA,1.78
4,GCAGACAGGTGAAACGCAGGTAACGCAGGGTGGC,-0.416
5,AGAATGAGGTTACCAAAGATCACGGAAACGCTTG,0.696
6,CGAACTAGGTCCTCCAGGACAGTGAATACATTGA,0.816
7,TCTTGTAGATCAAGCAGCTTAAGAAAGCCTGAGT,-0.676
8,TCTAGCAGGGCAGAGGGTCACTCAAGAGGTACGG,-0.329
9,GCTTGTAGATCAAGGTTGAGAAAGACTAAGCTAA,-0.906
10,AGTCAAAGTTCCGGACGAGGTAACGTAAAGCACG,0.886
11,CCTTACGGGTCACTCCAGGGTATAGCATCGGAGT,-0.222
12,ACTACTAGTTGAGACGAGGGCAACCGATAGGTTG,0.219
13,GCTGCTAGGTCAGGGTGGTCAGCTAACGGGTACG,0.797
14,GCTGTTAGTTGAAAGGGCAACCGAATGATTCTCG,-0.379
15,TGAATGAGGTTAAACATCAGGGAACGTGGCGTCG,0.474
16,TCGAGTAGGTTAGTGGCATTCAGAATGGCGTCGA,-0.559
17,CCAACTGGGGCAAGGTTACCATAACGCACAGCCA,0.42
18,TAGCCTAGGTCATGCGGGCCAGGATAGTGTCGGC,0.933
19,GCTGCTAGGTCTACTGATGGTCAGCTAAAGCTCG,-0.572
20,ACAGACAGGAGAGTGAAGGTAACTCAGCTGGACG,0.113

row,Sequence,PBM binding z-score
1,GATACAGGGTCATGGCCAGAGTACGCGTATTGAT,0.968
2,GCTAGTTGGTCAGCAAAAGGTCACACACCGGTCG,1.55
3,ATCGAAAGGTCGAGGTGAGTAGAGAGAAAGGGAA,0.626
4,AGAGTGAGGTTAAGATCAGGGAAACAGAATACAT,1.3
5,ATCGAAAGGTCGAAGGTGAGTATGCCCACCCGAA,-0.289
6,TCTGCTAGGTAAGTTGGTCAGCTAACGAGCTGCC,-0.918
7,CGAATGAGGGCATGAGTTGATAGCAAATGCCGAT,0.345
8,CCTAGCAGGCCAATCTGGGTCACTCTAGGCTTGA,0.202
9,TCTTGTAGATCTAGCAGGTTAAGAAAGCCTGAGT,-0.115
10,TCTGATAGGTCAGTTGGTCAGCTAACGAGCTGCC,-0.367
11,ACTAGCAGGCCAAGTTTGGGGCACTCAAACAAAG,-0.409
12,TCTATTAGTTGATTAGCGCAACCGAAACAGCGGA,0.16
13,TCATATAGGTAAAAGGTGAAAATCGGTGTGGTAA,0.242
14,CCTTACGGGTCACTGACAGGTTATAGGATTTGGA,0.251
15,TCATATCGGTAAAGGTGAAAGTCGAACGATATGA,-0.551
16,CCTAGCAGGCCAGGGTCCCTCAAGCATTTCGCTT,-0.649
17,TCGGCTAGGTCAACGATGGTCAGCTAATCTGCTA,0.739
18,TTACCAACGTGAAAGGTCGTTGATGCACGCCTTG,-0.282
19,ACAGAGAGGTGATGAAGGTAACTCAGGCTATCAT,0.312
20,ACTTACGGGTCAACGAGGTTATAGCGCGCGTATA,0.869
